Test results from PubChem BioAssay (EPA / NIEHS).
Calls of active or inactive are those of the source. The calls were made as follows: active = hit-call score of the fitted dose curve at least 0.9, where 1 is the maximum; inactive = score below 0.9.

What was measured:
[1] = read-out: Matrix Metallopeptidase 1 (MMP1), MMP1 (gene 4312); experiment: BSK_BE3C_MMP1: BioMAP Diversity Plus: BE3C Assay for Matrix Metallopeptidase 1 (MMP1) Biomarker Activity (AID 2283024); conditions: primary human bronchial epithelial cells; actives raise or lower the signal
Outline: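 ELISA measurement of MMP-1 after 24 h compound exposure of primary human bronchial epithelial cells. Changes in either direction fitted relative to DMSO; parallel SRB staining checked overt cytotoxicity.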

[2] = BSK_3C_Vis: BioMAP Diversity Plus: 3C Assay for Morphology Visualization (AID 2283025); conditions: primary human endothelial cells (HUVEC);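 also: fitted both ways so gain or loss versus DMSO counts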;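 as to AC50: light microscopy image of cell morphology used as background control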
Outline: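 Light-microscopy visualization of HUVEC cultures at 24 h post-treatment, with DMSO as baseline for bidirectional fitting.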

[3] = read-out: Pselectin, SELP (gene 6403); experiment: BSK_4H_Pselectin: BioMAP Diversity Plus: 4H Assay for Pselectin Biomarker Activity (AID 2283026); conditions: primary human endothelial cells (HUVEC); actives raise or lower the signal
Outline: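 ELISA of surface P-selectin on HUVEC, 24 h after dosing, with parallel SRB staining (0.1% after 10% TCA fixation, 560 nm) for overt cytotoxicity. Activity fitted in both directions relative to DMSO.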

[4] = BSK_4H_SRB: Viability Assessment in the BioMAP Diversity Plus: 4H Assay (AID 2283027); conditions: primary human endothelial cells (HUVEC);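 also: cells exposed to compound for 24 h before staining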;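 as to AC50: curves fitted both ways versus DMSO so AC50 may be loss or gain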
Outline: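 HUVEC, 24 h post-dose; 10% TCA fix, 0.1% SRB stain, A560 nm. Total protein = overt cytotoxicity, parallel to biomarker read. Bidirectional fit vs DMSO baseline.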

[5] = BSK_BE3C_SRB: Viability Assessment in the BioMAP Diversity Plus: BE3C Assay (AID 2283028); conditions: primary human bronchial epithelial cells;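 as to AC50: fitted both ways so AC50 may mark signal gain or loss versus DMSO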
Outline: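 Primary human bronchial epithelium; chemical dosing, 24 h; 10% TCA fix, 0.1% SRB stain, A560; bidirectional fit vs DMSO baseline.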

[6] = read-out: Urokinase-type plasminogen activator receptor (uPAR), PLAUR (gene 5329); experiment: BSK_4H_uPAR: BioMAP Diversity Plus: 4H Assay for Urokinase-type plasminogen activator receptor (uPAR) Biomarker Activity (AID 2283030); conditions: primary human endothelial cells (HUVEC); actives raise or lower the signal
Outline: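 HUVEC, 24 h post-dose; uPAR by ELISA; bidirectional fit vs DMSO baseline.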

[7] = read-out: Vascular endothelial growth factor receptor 2 (Homo sapiens) (UniProt P35968); experiment: BSK_4H_VEGFRII: BioMAP Diversity Plus: 4H Assay for Vascular endothelial growth factor receptor 2 (VEGFR2) Biomarker Activity (AID 2283031); conditions: primary human endothelial cells (HUVEC); actives raise or lower the signal
Outline: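 HUVEC (human primary), 4H system; 24 h post-dose; VEGFRII by ELISA; bidirectional curve fit vs DMSO baseline; gain or loss of signal scored.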

[8] = read-out: Human Leukocyte Antigen - DR isotype (HLADR), HLA-DRA (gene 3122); experiment: BSK_BE3C_HLADR: BioMAP Diversity Plus: BE3C Assay for Human Leukocyte Antigen - DR isotype (HLADR) Biomarker Activity (AID 2283032); conditions: primary human bronchial epithelial cells; actives raise or lower the signal
Outline: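 Cell-surface HLA-DR ELISA readout at 24 h after dosing in the BE3C primary human lung bronchial epithelial system; gain or loss of signal against DMSO, with parallel sulforhodamine B staining of total protein for overt cytotoxicity.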

[9] = read-out: Vascular cell adhesion molecule 1 (VCAM1), VCAM1 (gene 7412); experiment: BSK_4H_VCAM1: BioMAP Diversity Plus: 4H Assay for Vascular cell adhesion molecule 1 (VCAM1) Biomarker Activity (AID 2283033); conditions: primary human endothelial cells (HUVEC); actives raise or lower the signal
Outline: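 VCAM-1 ELISA read 24 h after chemical dosing of HUVEC in the BioMAP 4H system, with gain or loss of signal fitted relative to DMSO. Parallel SRB staining (560 nm) checked overt cytotoxicity.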

[10] = read-out: Monokine induced gamma interferon (MIG), CXCL9 (gene 4283); experiment: BSK_BE3C_MIG: BioMAP Diversity Plus: BE3C Assay for Monokine induced gamma interferon (MIG) Biomarker Activity (AID 2283035); conditions: primary human bronchial epithelial cells; actives raise or lower the signal
Outline: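 Dose cells (human primary bronchial epithelial), incubate 24 h, quantify MIG by ELISA, then fit concentration–response in both directions relative to DMSO control.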

[11] = read-out: Transforming growth factor beta 1 (TGFb1), TGFB1 (gene 7040); experiment: BSK_BE3C_TGFb1: BioMAP Diversity Plus: BE3C Assay for Transforming growth factor beta 1 (TGFb1) Biomarker Activity (AID 2283036); conditions: primary human bronchial epithelial cells; actives raise or lower the signal
Outline: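 ELISA readout of TGF-b1 from human lung bronchial epithelial primary cells, taken 24 h post-treatment. Gain or loss of signal fitted relative to DMSO baseline, with parallel SRB staining for overt cytotoxicity.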

[12] = read-out: urokinase plasminogen activator (uPA), PLAU (gene 5328); experiment: BSK_BE3C_uPA: BioMAP Diversity Plus: BE3C Assay for urokinase plasminogen activator (uPA) Biomarker Activity (AID 2283038); conditions: primary human bronchial epithelial cells; actives raise or lower the signal
Outline: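 ELISA read-out of uPA in human lung primary bronchial epithelial cultures, 24 h post-dosing. Gain or loss of signal fitted bidirectionally relative to DMSO baseline; cytotoxicity checked in parallel cultures via SRB total protein stain.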

[13] = read-out: Urokinase-type plasminogen activator receptor (uPAR), PLAUR (gene 5329); experiment: BSK_BE3C_uPAR: BioMAP Diversity Plus: BE3C Assay for Urokinase-type plasminogen activator receptor (uPAR) Biomarker Activity (AID 2283039); conditions: primary human bronchial epithelial cells; actives raise or lower the signal
Outline: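 uPAR levels were measured by ELISA after 24 h compound treatment of primary human bronchial epithelial cells, fitted in both directions relative to DMSO. Parallel SRB staining served as the cytotoxicity read-out.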

[14] = read-out: Interleukin-6 (IL6), IL6 (gene 3569); experiment: BSK_CASM3C_IL6: BioMAP Diversity Plus: CASM3C Assay for Interleukin-6 (IL6) Biomarker Activity for (AID 2283040); conditions: primary human coronary artery smooth muscle cells; actives raise or lower the signal
[15] = read-out: Interleukin-8 (IL8), CXCL8 (gene 3576); experiment: BSK_CASM3C_IL8: BioMAP Diversity Plus: CASM3C Assay for Interleukin-8 (IL8) Biomarker Activity (AID 2283042); conditions: primary human coronary artery smooth muscle cells; actives raise or lower the signal;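 also: IL-8 protein level quantified by ELISA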
[16] = read-out: Human Leukocyte Antigen - DR isotype (HLADR), HLA-DRA (gene 3122); experiment: BSK_CASM3C_HLADR: BioMAP Diversity Plus: CASM3C Assay for Human Leukocyte Antigen - DR isotype (HLADR) Biomarker Activity (AID 2283043); conditions: primary human coronary artery smooth muscle cells; actives raise or lower the signal;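 also: cell-surface HLA-DR protein level quantified by ELISA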
[17] = read-out: Interferon-gamma inducible Protein 10 (IP10), CXCL10 (gene 3627); experiment: BSK_BE3C_IP10: BioMAP Diversity Plus: BE3C Assay for Interferon-gamma inducible Protein 10 (IP10) Biomarker Activity (AID 2283034); conditions: primary human bronchial epithelial cells; actives raise or lower the signal
Outline: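 IP-10 quantified by ELISA in human primary bronchial epithelial cell cultures at 24 hours post-dosing. Gain or loss of signal fitted relative to DMSO; parallel SRB staining assessed overt cytotoxicity.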

[18] = read-out: Plasminogen activator inhibitor-1 (PAI1), SERPINE1 (gene 5054); experiment: BSK_BE3C_PAI1: BioMAP Diversity Plus: BE3C Assay for Plasminogen activator inhibitor-1 (PAI1) Biomarker Activity (AID 2283037); conditions: primary human bronchial epithelial cells; actives raise or lower the signal
Outline: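 PAI-1 was measured by ELISA in human primary bronchial epithelial cultures 24 h after chemical dosing, with cytotoxicity checked by SRB total-protein staining in parallel cultures. Activity was fitted in both directions relative to DMSO.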

[19] = read-out: Thrombomodulin, THBD (gene 7056); experiment: BSK_3C_Thrombomodulin: BioMAP Diversity Plus: 3C Assay for Thrombomodulin Biomarker Activity (AID 2283029); conditions: primary human endothelial cells (HUVEC); actives raise or lower the signal
Outline: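 ELISA measurement of thrombomodulin on HUVEC surface 24 h after chemical dosing; activity fitted in both directions relative to DMSO vehicle.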

[20] = read-out: Tissue plasminogen activator (tPA), PLAT (gene 5327); experiment: BSK_BE3C_tPA: BioMAP Diversity Plus: BE3C Assay for Tissue plasminogen activator (tPA) Biomarker Activity (AID 2283041); conditions: primary human bronchial epithelial cells; actives raise or lower the signal
Outline: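 tPA measured by ELISA 24 h after dosing human primary bronchial epithelial cells (BE3C system). Changes in either direction were fitted against DMSO. Parallel cultures were stained with SRB to flag overt cytotoxicity.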

Measured: AC50

O=C(O)Cn1c(=O)n(Cc2ccc(Br)cc2F)c(=O)c2ccc(Cl)cc21
not listed: [17] | [18] | [19] | [20]
inactive: all other assays above

CC1(C)NC(=O)N(c2ccc([N+](=O)[O-])c(C(F)(F)F)c2)C1=O
not listed: [13] | [19] | [20]
inactive: all other assays above

Clc1ccccc1C(c1ccccc1)(c1ccccc1)n1ccnc1
inactive: [7]
active: [1] 11.8 µM | [2] 14.5 µM | [3] 8.64 µM | [4] 24.9 µM | [5] 8.78 µM | [6] 18.3 µM | [8] 8.22 µM | [9] 33.5 µM | [10] 9.5 µM | [11] 6.45 µM | [18] 7.59 µM | [14] 31.9 µM | [15] 36.6 µM | [16] 28 µM

Cc1c2ccccc2c(C)c2c1ccc1ccccc12
inactive: [5] | [19] | [7] | [8] | [10] | [12] | [20] | [15]
active: [1] 20 µM | [2] 13.7 µM | [3] 14.7 µM | [4] 18.8 µM | [6] 14 µM | [9] 20 µM | [11] 6.06 µM | [14] 20 µM | [16] 20 µM

CC(C)(c1cc(Br)c(O)c(Br)c1)c1cc(Br)c(O)c(Br)c1
active: [1] 9.3 µM | [2] 37.8 µM | [3] 30.2 µM | [4] 28.7 µM | [5] 5.06 µM | [19] 8.15 µM | [6] 28.9 µM | [8] 7.25 µM | [9] 29.6 µM | [10] 9.16 µM | [11] 5.15 µM | [12] 9.34 µM | [20] 3.37 µM | [16] 33.1 µM
inactive: [7] | [14] | [15]

CO[C@H]1/C=C/O[C@@]2(C)Oc3c(C)c(O)c4c(O)c(c(/C=N/N5CCN(C)CC5)c(O)c4c3C2=O)NC(=O)/C(C)=C\C=C\[C@H](C)[C@H](O)[C@@H](C)[C@@H](O)[C@@H](C)[C@H](OC(C)=O)[C@@H]1C
not listed: [2] | [12] | [17] | [19]
inactive: all other assays above

OC12N=C(c3ccccc3)SC1Cc1cc(Cl)ccc12 (centres undefined)
active: [1] 15.3 µM | [9] 20 µM
not listed: [17] | [18]
inactive: all other assays above

COCC(C)OCC(C)OCC(C)O (centres undefined)
not listed: [2] | [17] | [18] | [19]
inactive: all other assays above

O=C=NCCCCCCN=C=O
not listed: [12] | [13] | [19]
inactive: all other assays above

OCCO
not listed: [2] | [7] | [19] | [20]
inactive: all other assays above

CC(C)(O)c1ccc(CNC(=O)c2cccnc2Oc2ccc3nonc3c2)cc1
active: [14] 20 µM
not listed: [2] | [19] | [20]
inactive: all other assays above

CCCOC(=O)c1cc(O)c(O)c(O)c1
active: [9] 2.01 µM
not listed: [13] | [19]
inactive: all other assays above

NCc1cccc(C2CCN(C(=O)c3ccc(C#Cc4ccccc4F)o3)CC2)c1
active: [1] 28.2 µM | [2] 13.3 µM | [3] 13.3 µM | [4] 15.1 µM | [5] 15.4 µM | [19] 12.7 µM | [6] 23.2 µM | [8] 6.79 µM | [9] 26.2 µM | [17] 12.4 µM | [10] 13.7 µM | [11] 13.1 µM | [12] 7.93 µM | [13] 11.8 µM | [14] 33.9 µM | [20] 7.07 µM | [15] 34.7 µM | [16] 13.3 µM
inactive: [7]
